Assay results as given in the supplement of paper PMC11219838.
Unmarked numbers belong to inactive results.

Columns and labels:
Settings in all cases: 60 µM; 5 days; temperature: 20 °C
Meloidogyne hapla J2 = assay: proportion of mobile M. hapla J2 relative to DMSO control (fraction of DMSO control); higher = more viable, less nematicidal, active = 0.7 or less
Summary of the method: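 Two biological replicates were run and averaged, each on 96-well plates in which about 25 M. hapla J2 sat in distilled water per well. Compound was pinned in to give 60 µM final and 0.6% v/v DMSO, and the sealed plates were shaken at 200 rpm and 20 °C for 5 days before 2 µL 1 M NaOH was added. Mobility was scored microscopically and divided by the mean from the plate's DMSO-only wells, of which there were eight.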

Ditylenchus dipsaci = assay: proportion of mobile D. dipsaci (mixed stage) relative to DMSO control (fraction of DMSO control); higher = more viable, less nematicidal, active = 0.86 or less; extreme values may be limits of the assay
Summary of the method: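 The worms, D. dipsaci raised on pea plants in Gamborg B-5 agar, were recovered through a filter funnel into water. Each well of a 96-well plate then held about 20 of them in distilled water plus pinned compound at 60 µM final (0.6% v/v DMSO), and the sealed plates were shaken at 200 rpm at 20 °C for 5 days. Following addition of 2 µL 1 M NaOH, mobile worms were counted by microscopy, and mobility was expressed against DMSO controls as the average of two biological replicates.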

[1] = system: Caenorhabditis elegans dauer (daf-2(e1370)); assay: proportion of mobile C. elegans dauer larvae relative to DMSO control (fraction of DMSO control); higher = more viable, less nematicidal, active = 0.63 or less; extreme values may be limits of the assay
Summary of the method: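 Synchronized C. elegans larvae were kept for 48 h at 25 °C on MYOB plates seeded with E. coli OP50 to induce dauer formation, and roughly 20 dauers were transferred into each well of a 96-well plate containing liquid NGM. Compound was pinned in to a final concentration of 60 µM with 0.6% v/v DMSO, and the sealed plates were shaken at 200 rpm for 5 days at 20 °C. The fraction of mobile worms was scored under a dissection microscope against DMSO-only wells and averaged across two biological replicates.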

SMILES	proportion of mobile M. hapla J2 (Meloidogyne hapla J2)	proportion of mobile D. dipsaci (Ditylenchus dipsaci)	proportion of mobile C. elegans dauer larvae [1]
CCCOc1ccc(-c2nc(-c3cccnc3)no2)cc1	0.945	1	–
c1ccc(COc2cccc(-c3nc(-c4cccnc4)no3)c2)cc1	0.854	1	–
Cc1cc(C)c(NC(=O)CSc2nnc(-c3ccc(Br)cc3)o2)c(C)c1	1	1	–
Brc1ccc(OCc2nc(-c3cccnc3)no2)cc1	0.955	1	1
Cc1ccc(OCc2nc(-c3ccc(Cl)cc3)no2)c(C)c1	0.997	1	1
Cc1ccc(-c2noc(-c3ccc(C)cc3C)n2)cc1	0.869	1	–
Brc1ccccc1-c1nc(-c2ccncc2)no1	0.995	1	–
Cc1ccc(-c2nnc(SCC(=O)Nc3cc(C)ccc3C)o2)cc1	0.982	1	–
O=C(CSc1nnc(-c2ccccc2)o1)Nc1ccc(Br)cc1F	0.992	1	–
CCOc1ccccc1-c1nnc(SCC(=O)Nc2nccs2)o1	0.739	1	–
Cc1cc(OCc2nc(-c3ccncc3)no2)ccc1Cl	0.921	1	1
CCOC(=O)c1c(NC(=O)CSc2nnc(-c3ccccc3OCC)o2)sc(C(C)=O)c1C	0.918	1	–
Cc1ccc(OCc2nc(-c3ccccc3Cl)no2)c(C)c1	1	1	1
O=C(CSc1nnc(-c2ccco2)o1)NC1CCCCC1	0.824	1	–
COc1ccc(-c2noc(COc3ccc4c(c3)CCCC4)n2)cc1	0.959	1	–
CCOc1ccc(-c2nc(-c3ccccc3C)no2)cc1	0.692 (active)	1	–
CCOc1ccc(-c2nc(-c3ccc(Cl)cc3)no2)cc1	1	1	–
Cc1ccccc1CSc1nnc(-c2ccccc2Cl)o1	0.888	1	–
COc1ccc(-c2noc(COc3ccc(C)c(C)c3)n2)cc1	0.969	1	–
N#Cc1ccccc1CSc1nnc(-c2ccncc2)o1	0.826	1	–
COc1ccc(-c2noc(C34CC5CC(CC(C5)C3)C4)n2)cc1	1.04	1	–
CCOc1nc(-c2ccc(C)cc2)ccc1-c1noc(CC)n1	0.667 (active)	1	1
Cc1cc(OCc2nc(-c3ccccn3)no2)c(C)cc1Br	0.711	1	–

SMILES	proportion of mobile M. hapla J2 (Meloidogyne hapla J2)	proportion of mobile D. dipsaci (Ditylenchus dipsaci)	proportion of mobile C. elegans dauer larvae [1]
COc1nc(C)ccc1-c1noc(-c2ccc(C(C)(C)C)cc2)n1	0.926	1	–
COc1nc(-c2ccccc2)ccc1-c1noc(-c2ccccc2Cl)n1	0.989	1	1
Cc1cc(C)c(OCc2nc(-c3ccncc3)no2)c(C)c1	0.938	1	–
O=C(CSc1nnc(-c2ccccc2Cl)o1)Nc1ccc(Br)cn1	0.851	1	1
Cc1ccc(OCc2nc(-c3ccc4c(c3)OCO4)no2)cc1C	1.04	1	–
COc1ccc(OC(C)c2nc(-c3ccccn3)no2)cc1 (configuration not stated)	1.03	1	–
CCc1ccc(C(=O)Nc2ccccc2-c2nc(-c3cccnc3)no2)cc1	1.03	1	–
Cc1cccc(OC(C)c2nc(-c3ccncc3)no2)c1 (configuration not stated)	0.988	1	–
C(=C\c1ccccc1)/CSc1nnc(-c2ccncc2)o1	0.979	1	–
Cc1cccc(-c2noc(COc3cc(C)ccc3C)n2)c1	1.04	1	–
CCOc1cc(-c2nc(-c3ccc(OC)cc3)no2)cc(OCC)c1OCC	0.998	1	–
Cc1ccc(-c2noc(COc3ccc(Cl)c(C)c3)n2)cc1	0.905	1	–
O=C(CSc1nnc(-c2ccco2)o1)Nc1cccc2ccccc12	0.956	1	–
COc1ccc(-c2noc(COc3ccc(Br)c(C)c3)n2)cc1	0.972	1	–
COc1ccc(-c2nnc(SCC(=O)Nc3ccc(Cl)c(Br)c3)o2)cc1	0.933	1	–
Cc1cccc(-c2noc(COc3ccc(Cl)cc3)n2)c1	1.04	1	–
O=C(CSc1nnc(-c2ccco2)o1)Nc1ccc(F)cc1	0.939	1	–
Cc1ccc(SCc2nc(-c3cccc(C)c3)no2)cc1	1.01	1	–
CC(=O)Nc1ccc(C(=O)CSc2nnc(-c3cccc(Br)c3)o2)cc1	1.01	1	–
Clc1ccccc1OCc1nc(-c2cccs2)no1	1.06	1	–
Cc1cc(Br)ccc1OCc1nc(-c2ccncc2)no1	1.01	1	–
Cc1ccc(OCc2nc(-c3ccc(F)cc3)no2)cc1C	1.03	1	–
